These results are taken from PubChem BioAssay AID1468 (National Center for Advancing Translational Sciences (NCATS), 2008).

About 1,100 (0.39%) of roughly 280,000 compounds were called active. A call without a number means that no potency is given here. Roughly 7% stayed inconclusive and do not appear here. Calls come from the whole dose curve; as a rule, active = well fitted inhibition curve with a large enough effect; inconclusive = small, poorly fitted or top-dose-only effect, or effect the other way; inactive = flat fitted curve, though single readings scatter. Only a selection was taken, and actives are over-represented in it overall.
Potency is the fitted concentration of half-maximal effect.

Chain of Microtubule-associated protein tau (Homo sapiens) (P10636 561-689 P618L limits assumed): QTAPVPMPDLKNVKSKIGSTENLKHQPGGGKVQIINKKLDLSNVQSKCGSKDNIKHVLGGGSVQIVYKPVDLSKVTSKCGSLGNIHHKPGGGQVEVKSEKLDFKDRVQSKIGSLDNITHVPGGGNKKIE

For this assay, the target named is Microtubule-associated protein tau (Homo sapiens) (UniProt P10636). In words: qHTS for Inhibitors of Tau Fibril Formation, Fluorescence Polarization. Note: nearly all actives have a fitted effect of over 55% in size. The settings on record: K18 P301L tau heparin fibrillization, Alexa594 FP, 6 h; series mostly up to 57.7 µM. An excerpt:
NIH Molecular Libraries Probe Production Network [MLPCN]
NIH Chemical Genomics Center [NCGC]
Assay Provider: Carlo Ballatore, University of Pennsylvania
The microtubule-associated protein tau is an abundant protein in the axons of neurons that stabilizes microtubules. With its ability to modulate microtubule dynamics, tau contributes directly or indirectly, to key structural and regulatory cellular functions. Particularly important is the influence tau exerts on axonal transport, which allows signaling molecules, trophic factors and other essential cellular constituents to travel along the axons. Under pathological conditions, tau becomes sequestered into insoluble aggregates called neurofibrillary tangles. This phenomenon is believed to have pathological consequences by promoting axonal transport deficits that ultimately lead to synaptic dysfunction and neuronal loss. To identify inhibitors of tau aggregation, a heparin-induced tau fibril formation assay was used that employed a recombinantly expressed fragment of tau, K18 (Q242-E372), bearing a P301L mutation (Gustke et al. 1994; Hong et al. 1998).
Gustke, N., B. Trinczek, et al. (1994). "Domains of tau protein and interactions with microtubules." Biochemistry 33(32): 9511-22.
Hong, M., V. Zhukareva, et al. (1998).
Li, W. and V. M. Lee (2006). "Characterization of two VQIXXK motifs for tau fibrillization in vitro." Biochemistry 45(51): 15692-701.
von Bergen, M., S. Barghorn, et al. (2001). "Mutations of tau protein in frontotemporal dementia promote aggregation of paired helical filaments by enhancing local beta-structure." J Biol Chem 276(51): 48165-74.
NCGC Assay Protocol Summary:
For screening, 2 uL/well human K18 P301L (15 uM unlabeled and 0.24 uM Alexa 594-labeled tau final concentrations) in reagent buffer (100 mM sodium acetate pH 7) was dispensed into black solid 1536-well plates (Grenier) using a solenoid-based dispenser. Following transfer of 23 nL compound or DMSO vehicle by a pin tool, 2 uL/well heparin (20 uM final concentration) in reagent buffer was added and the plate centrifuged 15 s at 1000 RPM. Plates were incubated 6 hr at 37 C and then 1 uL/well ThT (30 uM final concentration) was added. After a 1 hr ambient incubation, the plates were read by an Envision (Perkin Elmer) to monitor Alexa 594 FP (555 nm excitation and 632 nm emission).
Keywords: NIH Roadmap, MLPCN, MLI, MLSMR, NCGC, qHTS, tau, tauopathies, Alzheimer's disease, fibril, neurodegeneration, aggregation
Consider `CCN(CC(=O)NCCc1ccccc1)S(=O)(=O)c1ccccc1`, for which the Potency entry is “inactive”.
Regarding `CC(=O)Oc1c2c(c3c(c1CC=C(C)C)O[C@@]14C(=CC5CC1C(C)(C)OC4(C/C=C(\C)C(=O)O)C5=O)C3=O)OC(C)(CCC=C(C)C)C=C2` (stereo not given in full), the Potency is 35.5 µM (active).
For `CC1=C/C(=N\S(=O)(=O)c2ccccc2)C(C(C)C)=CC1=O`, the Potency result is “inactive”.
With `O=C(Nc1nnc(SCc2ccccc2)s1)c1ccco1`, the Potency result is “inactive”.
Take `CCc1ccccc1NC(=O)N1CCN(C(=O)c2nsc3ccccc23)CC1`: the Potency result was “inactive”.
For `COc1cccc(NC(=O)NCc2ccc(F)cc2)c1`, the Potency result is “inactive”.
On to `CCN(CC)CC(=O)c1c[nH]c2ccc(OC)cc12`, for which the Potency entry is “inactive”.
The result for `Cc1cc(Nc2ccccc2)nc(N)n1` reads “inactive”; that for `Cc1cccc(NC(=O)Nc2cccc(Oc3c(F)c(F)c(F)c(F)c3F)c2)c1`, 8.91 µM (active); that for `Brc1ccc(CSc2ccc(-c3ccco3)nn2)cc1`, “inactive”.
Consider `COc1ccc(NC(=O)CSc2nc3ccccc3[nH]2)cc1`, for which the Potency result is “inactive”.
Turning to `Cc1ccnc(SCC(N)=O)n1`, the Potency result was “inactive”.
Turning to `COc1ccc(NC(=O)Cn2c(=O)n(Cc3ccc(C(=O)NCc4ccccc4Cl)cc3)c(=O)c3ccccc32)cc1`, the Potency was 25.1 µM (active).
The value for `O=c1[nH]c(=O)c2nc3ccccc3nc2[nH]1` was “inactive”; that for `Cc1cc(C)c(NC(=O)Cn2c(SCC(=O)NCc3ccccc3)nc3ccccc32)c(C)c1` was “inactive”; that for `CCc1ccc(NC(=O)CN2CCSc3ccc(S(=O)(=O)N4CCCC4)cc32)cc1` was “inactive”.
Consider `O=C(Nc1ccc2ccccc2c1)Nc1ccc2snnc2c1`, for which the Potency is 11.2 µM (active).
In the case of `Cc1cc(C)cc(NS(=O)(=O)c2ccc3[nH]cc(C(=O)N4CCCCC4)c(=O)c3c2)c1`, the Potency result is “inactive”.
The value for `CC(=O)c1cccc(NC(=O)c2nc(-c3ccccc3)n(-c3cccc(C)c3)n2)c1` was “inactive”; that for `CCc1nnc(NC(=O)CCCSc2nc3ccccc3[nH]2)s1` was “inactive”.
The value for `O=C(Nc1ccc(Br)cc1)c1ccc(Br)c(S(=O)(=O)NCc2ccccc2)c1` was 12.6 µM (active).
The value for `CC/C(O)=N\S(=O)(=O)c1ccc(N=NN(C)C)cc1` was “inactive”; that for `CCN(CC)c1ccc2c(Nc3ccccc3)c(C=O)c(=O)oc2c1` was “inactive”; that for `CCOc1ccccc1CNCc1c(C(=O)O)c(C)n(Cc2ccc(C)cc2)c1C` was “inactive”.
On to `CN(C)N=Nc1ccc2nc[nH]c2c1`, for which the Potency is 8.91 µM (active).
As to `Fc1ccc(Nc2nc(SCc3ccccc3Cl)nc3ccccc23)cc1`, the Potency was 6.31 µM (active).
With `Oc1ccc2ccccc2c1C=Nc1ccccc1`, the Potency entry was “inactive”.
With `COc1ccc(Nc2nc(Cl)nc(NCc3ccco3)n2)cc1`, the Potency result was “inactive”.
Regarding `CCOc1ccccc1NC(=O)Cn1c(=O)n(Cc2ccco2)c(=O)c2sc3ccccc3c21`, the Potency result was “inactive”.
On to `CC(C)Cn1c(=O)c2ccccc2n2c(-c3cccc(Cl)c3)nnc12`, for which the Potency entry was “inactive”.
The value for `COCC(=O)Nc1nnc(COc2ccccc2)s1` was “inactive”; that for `Cc1cc(C)c2oc(C(=O)Nc3ccc(S(=O)(=O)N(C)c4ccccc4)cc3)cc(=O)c2c1` was “inactive”; that for `CC(=O)c1cccc(Nc2ccc3cc(S(=O)(=O)N4CCC(C)CC4)ccc3n2)c1` was 12.6 µM (active).
With `COc1ccc(CCNC(=O)c2ccc(-n3c(C)cc4c3CCCC4)cc2)cc1OC`, the Potency result was “inactive”.
Consider `COc1ccc(-c2csc(NC3OC(=O)c4ccccc43)n2)cc1` (stereo not given), for which the Potency entry is “inactive”.
As for `COc1cc2c(=O)c(S(=O)(=O)c3ccc(C(C)C)cc3)cn(Cc3ccccc3C)c2cc1OC`, the Potency result was “inactive”.
The result for `COc1ccc(OC)c(NC(=O)Cn2c(=O)n(Cc3ccccc3)c(=O)c3ccccc32)c1` reads “inactive”; that for `O=C(COC(=O)CCCSc1nc2ccccc2[nH]1)Nc1ccc(Oc2ccccc2)cc1`, 15.8 µM (active).
With `COc1ccc(NS(=O)(=O)c2ccc(Oc3c(C#N)cccc3C#N)cc2)cc1`, the Potency result is “inactive”.
With `O=C(CCCn1c(=O)c2cccn2c2cccnc21)NCc1ccc(F)cc1`, the Potency entry is “inactive”.
For the compound `O=C(Cn1c(=O)n(Cc2ccccc2)c(=O)c2sc3ccccc3c21)Nc1ccccc1F`, the Potency is 28.2 µM (active).
Take `COc1ccc(C)cc1NC(=O)COCc1cc(-c2cccs2)on1`: the Potency result is “inactive”.
Regarding `NS(=O)(=O)c1ccc(CCNC(=O)Nc2ccc(Cl)cc2)cc1`, the Potency result is “inactive”.
For `COC(=O)c1ccccc1NC(=O)c1ccc2c(=O)n3c(nc2c1)CCCCC3`, the Potency result was “inactive”.
`O=S(=O)(c1ccccc1)c1nc(-c2ccc(Cl)cc2Cl)oc1N1CCCCC1`: the Potency entry was “inactive”.
Regarding `Cc1cccc(CC(=O)N2CC(=O)Nc3ccc(F)cc3C2c2ccccc2)c1` (stereo not given), the Potency entry is “inactive”.
Take `Cc1cccc(NC(=O)Cn2nc(-c3ccc(Cl)cc3)c3ccccc3c2=O)c1`: the Potency entry was “inactive”.
Regarding `Cc1ccc2cccc(NC(=O)c3ccc(OC(C)C)cc3)c2n1`, the Potency result was “inactive”.
The value for `CN(c1ccccc1)c1nc(N)c([N+](=O)[O-])c(NCc2ccco2)n1` was “inactive”.
Regarding `COc1ccc(-c2cc(C(F)(F)F)n3nc(-c4ccccc4)cc3n2)cc1OC`, the Potency entry was “inactive”.
With `COC(=O)c1c(NC(=O)C(C)Oc2ccc(Cl)c(C)c2)sc(C)c1C` (stereo not given), the Potency result was “inactive”.
For `CCc1nc2cccnc2n1-c1ccc(CC(=O)Nc2c(C)cccc2C)cc1`, the Potency entry was “inactive”.
For the compound `Cc1ccc(-c2nc3ccccc3[nH]c2=O)cc1`, the Potency result is “inactive”.
`COc1ccc(OC)c2sc(N3CCN(C(=O)C4COc5ccccc5O4)CC3)nc12` (stereo not given): the Potency entry was “inactive”.
For the compound `Cc1ccc(-c2nn(-c3ccccc3)cc2C(=O)Nc2cccc(S(=O)(=O)N3CCOCC3)c2)cc1`, the Potency was 14.1 µM (active).
For `CC1CCC(NS(=O)(=O)c2ccc3c(c2)n(C)c(=O)c(=O)n3C)CC1` (stereo not given), the Potency entry is “inactive”.
On to `Cc1ccc2oc3c(c(=O)c2c1)C(c1ccc([N+](=O)[O-])cc1)N(CCCN1CCOCC1)C3=O` (stereo not given), for which the Potency result is “inactive”.
Take `COc1ccc(Cn2c(=O)c3oc4ccccc4c3n(CC(=O)Nc3ccc(F)cc3F)c2=O)cc1`: the Potency result was “inactive”.
With `Nc1ccc2nc3c(=O)[nH]c(=S)[nH]c3nc2c1`, the Potency is 2.24 µM (active).
For the compound `COc1ccc2c(c1OC)C(=O)OC2c1c(O)nc(SC)n(-c2ccccc2)c1=O` (stereo not given), the Potency entry is “inactive”.
The value for `CC(=O)Nc1ccc2nc(SCCOc3cc(C)cc(C)c3)sc2c1` was 12.6 µM (active); that for `Cc1ccc(-c2nnc(-c3ccc(NC(=O)c4cccs4)cc3)o2)cc1` was “inactive”; that for `Cc1ccc(OCCn2c(CNc3ccccc3C)nc3ccccc32)cc1` was “inactive”.
With `Cc1cccc(NC(=O)c2cccc(C(F)(F)F)c2)c1`, the Potency result was “inactive”.
The value for `CCc1cccc(NC(=O)CSc2nccn2C)c1` was “inactive”.
